Experimental findings from PubChem BioAssay (NCI) are described below.

Among the test systems are SR leukemia; RPMI-8226 leukemia; OVCAR-8 ovarian; OVCAR-5 ovarian; OVCAR-4 ovarian; SK-OV-3 ovarian; IGROV1 ovarian; OVCAR-3 ovarian; HS 578T breast; NCI/ADR-RES ovarian; T-47D breast; BT-549 breast; MDA-MB-435 melanoma; SW-620 colon; MCF7 breast; HCT-116 colon; HCC-2998 colon; KM12 colon; MDA-MB-468 breast.
Holding throughout (assay): NCI-60 one-dose screen, 48 h (100 = growth as untreated, 0 = no growth, -100 = all killed)
What all share (settings): 10 µM unless noted

The structures appear in SMILES notation. The panel holds about 83,000 compounds, 20% with a hit somewhere; the sample as a whole holds those more often.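 How to read the values: 0–100, growth inhibition (40 = 60% inhibited); 0, no net growth; -100 to 0, cell death (-40 = 40% of starting cells died; -100 = all dead).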 Values without a mark were called inactive. Activity calls are given as the source filed them. Rule for the calls: active = growth percent below 10; inactive = the rest.

Regarding `O=C(CSc1nc2sc3c(c2c(=O)n1-c1ccc(Cl)cc1)CCCC3)NNC(=O)c1ccc(F)cc1`, the growth with SR leukemia was 46.3%; in the assay with RPMI-8226 leukemia, 83.2%; with OVCAR-8 ovarian it was 35.4%; in the assay with OVCAR-5 ovarian, 73.8%; in the assay with OVCAR-4 ovarian it was 83.9%; in the assay with SK-OV-3 ovarian, 90.5%. The growth in the assay on IGROV1 ovarian is 63.3%; in the assay on OVCAR-3 ovarian, 119%; in the assay on HS 578T breast, 79.9%; in the assay with NCI/ADR-RES ovarian it was 77.6%; in the assay with T-47D breast it was 74%; with BT-549 breast it was 67.3%. Besides, the growth in the assay with MDA-MB-435 melanoma was 98.2%; in the assay on SW-620 colon, 91%; in the assay on MCF7 breast it was 61.9%; in the assay on HCT-116 colon it was 78.3%; with HCC-2998 colon it was 113%; in the assay with KM12 colon it was 101%. In the assay with MDA-MB-468 breast, the growth is 95%.

Consider `N#CC1=C(c2cccs2)Nc2c(c(-c3ccccc3)nn2-c2ccccc2)C12C(=O)Nc1ccc(Cl)cc12` (stereo not drawn), for which the growth with SR leukemia was 12.6%; in the assay on RPMI-8226 leukemia, 13.3%; with OVCAR-8 ovarian, 28%; in the assay on OVCAR-5 ovarian it was 5.03% (active); in the assay with OVCAR-4 ovarian, 27.2%; in the assay on SK-OV-3 ovarian, 59%. In addition, the growth was 24% in the assay with IGROV1 ovarian; 23.1% in the assay with OVCAR-3 ovarian; 8.15% (active) with HS 578T breast; 33% in the assay with NCI/ADR-RES ovarian; 11% with T-47D breast; -21.7% (active) in the assay on BT-549 breast. Moreover, the growth with MDA-MB-435 melanoma was 41.2%; in the assay with SW-620 colon, 21.3%; with MCF7 breast, 15.1%; in the assay with HCT-116 colon it was 11.5%; in the assay on HCC-2998 colon, 26.1%; in the assay with KM12 colon it was 15.3%. The growth in the assay on MDA-MB-468 breast was -22.1% (active).

`CS(=O)(=O)Nc1cc(-c2ccc3ncnc(Nc4ccc(OCc5cccnc5)c(Cl)c4)c3c2)cnc1Cl`: the growth with SR leukemia was -60.1% (active); in the assay on RPMI-8226 leukemia, -2.42% (active); in the assay on OVCAR-8 ovarian, 8.77% (active); in the assay on OVCAR-5 ovarian, 12.1%; in the assay on OVCAR-4 ovarian it was 28.9%; in the assay with SK-OV-3 ovarian, -14.9% (active). Moreover, the growth was -56.8% (active) in the assay on IGROV1 ovarian; -40.7% (active) in the assay on OVCAR-3 ovarian; -25.3% (active) with HS 578T breast; 70.5% in the assay with NCI/ADR-RES ovarian; -39% (active) in the assay on T-47D breast; -55.6% (active) in the assay with BT-549 breast. The growth with MDA-MB-435 melanoma was -9.37% (active); in the assay on SW-620 colon, 6.78% (active); in the assay on MCF7 breast it was -8.39% (active); in the assay on HCT-116 colon it was -71.6% (active); in the assay with HCC-2998 colon, -60.4% (active); in the assay on KM12 colon, 10.8%. For the same molecule, in the assay with MDA-MB-468 breast, the growth is -81.3% (active).

Consider `CCCN(CCC)S(=O)(=O)c1ccc(C(=O)O)cc1.CCCN(CCC)S(=O)(=O)c1ccc(C(=O)O)cc1.[Cl][Pt+2][Cl].[NH2-].[NH2-]`, for which the growth in the assay on SR leukemia is 3.39% (active); with RPMI-8226 leukemia, 12.3%; with OVCAR-8 ovarian, 39.7%; with OVCAR-5 ovarian, 24.5%; with OVCAR-4 ovarian, 35.4%; in the assay on SK-OV-3 ovarian, 18.8%. Besides, the growth in the assay with IGROV1 ovarian is 7.54% (active); with OVCAR-3 ovarian it was 0.454% (active); with HS 578T breast, 80.8%; in the assay with NCI/ADR-RES ovarian, 101%; in the assay with T-47D breast it was 26.3%; in the assay on BT-549 breast, -78.8% (active). For the same molecule, the growth in the assay with MDA-MB-435 melanoma was -54.6% (active); with SW-620 colon, 20.6%; with MCF7 breast, 8.34% (active); in the assay on HCT-116 colon, 2.04% (active); in the assay on HCC-2998 colon, -27.6% (active); in the assay with KM12 colon it was 17.8%. The growth in the assay with MDA-MB-468 breast was -54.3% (active).

For the molecule `COc1ccc(OC)c(Cn2cc(C#N)c(N)c2C(=O)c2ccc(Br)cc2)c1`, the growth with SR leukemia is 14.4%; with RPMI-8226 leukemia, 58%; in the assay with OVCAR-8 ovarian, 33.9%; in the assay with OVCAR-5 ovarian, 71.1%; in the assay with OVCAR-4 ovarian, 57.1%; in the assay on SK-OV-3 ovarian, 50.9%. Moreover, the growth was 48.7% with IGROV1 ovarian; 55.9% in the assay with OVCAR-3 ovarian; 45.2% in the assay on HS 578T breast; 23.2% in the assay on NCI/ADR-RES ovarian; 35.6% in the assay with T-47D breast; -86.3% (active) in the assay on BT-549 breast. Also, the growth with MDA-MB-435 melanoma is 0.655% (active); with SW-620 colon it was 31.2%; in the assay with MCF7 breast, 27.9%; with HCT-116 colon it was 24.3%; in the assay on HCC-2998 colon, 71.8%; in the assay with KM12 colon, 40%. Further, the growth in the assay with MDA-MB-468 breast is 2.73% (active).

Turning to `COc1ccc(NC(=O)CSc2nnc(-c3ccc(-c4nc5ccccc5[nH]4)cc3)o2)cc1`, the growth was 35.3% in the assay on SR leukemia; 18.4% with RPMI-8226 leukemia; -24.6% (active) in the assay on OVCAR-8 ovarian; 55.4% in the assay on OVCAR-5 ovarian; 38.3% with OVCAR-4 ovarian; 98.2% in the assay with SK-OV-3 ovarian. Moreover, the growth was 35.6% with IGROV1 ovarian; 41.4% with OVCAR-3 ovarian; 45% in the assay on HS 578T breast; 50.1% in the assay with NCI/ADR-RES ovarian; 78.6% in the assay with T-47D breast; 27.3% in the assay with BT-549 breast. Moreover, the growth in the assay on MDA-MB-435 melanoma is 20.9%; with SW-620 colon, 11.4%; in the assay with MCF7 breast, 13.8%; in the assay on HCT-116 colon, 2.37% (active); in the assay with HCC-2998 colon, 92.7%; in the assay with KM12 colon, 30.5%. The growth in the assay on MDA-MB-468 breast was 86.5%.

With `COc1ccc(-c2nnc3c(/C=C/c4ccc(Br)cc4)nc4ccccc4n23)cc1`, the growth with SR leukemia is -19.4% (active); in the assay with RPMI-8226 leukemia, 21.2%; with OVCAR-8 ovarian, 46.1%; in the assay with OVCAR-5 ovarian it was 79.7%; with OVCAR-4 ovarian it was 52.9%; in the assay with SK-OV-3 ovarian it was 112%. The growth with IGROV1 ovarian was 47.8%; in the assay on OVCAR-3 ovarian it was 15.1%; with HS 578T breast, 81.6%; in the assay on NCI/ADR-RES ovarian, 67.5%; in the assay on T-47D breast it was 64.2%; in the assay on BT-549 breast, 9.42% (active). Moreover, the growth in the assay with MDA-MB-435 melanoma is 28.9%; in the assay with SW-620 colon it was -10% (active); in the assay with MCF7 breast it was 0% (active); in the assay on HCT-116 colon it was -53.8% (active); in the assay on HCC-2998 colon, 87.7%; with KM12 colon, 85.2%. Besides, the growth in the assay on MDA-MB-468 breast is 32.7%.
